From PubChem BioAssay (NCI)
Values joined by “and” are separate entries in the source; they are usually repeats but may differ in a detail not shown here. Equal values may be shown once. This is part of a sample that, as a whole, favours compounds with a hit. Of some 83,000 tested, about 20% had one in any assay.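 In brief: 96-well plates, 48 h treatment, single concentration, percent growth endpoint.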 Active and inactive are the calls of the source. How the source made its calls: active means growth percent below 10; inactive means the rest.

tested on: MDA-MB-468 breast; experiment: NCI-60 one-dose screen, 48 h (100 = growth as untreated, 0 = no growth, -100 = all killed); settings: 10 µM unless noted

Row | Compound | growth
1 | CCCCCCNC(=O)Oc1ccc(/C(=C(\C)c2ccc(OC)cc2)c2ccc(OCCN(C)C)cc2)cc1 | 95.4% (inactive)
2 | Cn1cccc1/C=C1\C(=O)Nc2ccccc21 | -1.95% (active)
3 | CCCCCCNC(=O)Oc1ccc(/C(=C(\C)c2ccc(Cl)cc2)c2ccc(OCCN(C)C)cc2)cc1 | 84.3% (inactive)
4 | COc1cc2c(Nc3ccc(-c4ccc(N)cc4)cc3)ncnc2c(OC)c1OC | 71.9% (inactive)
5 | O=C1c2cc3c(cc2-c2c1c1cc(F)c(F)cc1c(=O)n2C[C@H](O)CO)OCO3 | -57.2% (active)
6 | O=C1CCc2ccccc2N1 | 98.8% (inactive)
7 | Cc1c2cc[nH]c(=O)c2c(C)c2c1[nH]c1ccc(OC(=O)c3ccccc3)cc12 | 12.6% (inactive)
8 | CCCC1CCC(=C2C(=O)CCC2=O)O1 (stereo not given) | 88.7% (inactive)
9 | C/C(=N\NC(=O)c1ccncc1)c1ccccc1O | 13.1% (inactive) and 22.6% (inactive)
10 | O=S(=O)(Nc1cccc2cc(OS(=O)(=O)c3ccccc3)ccc12)c1ccccc1 | 13.4% (inactive)
11 | COc1ccc(-c2nc3sc(-c4ccc(Cl)cc4)cn3n2)cc1 | 33.4% (inactive)
12 | Cc1nc2ccc(-n3c(-c4ccc(Cl)cc4)nc4ccccc4c3=O)cc2n1Cc1ccccc1 | 77.6% (inactive)
13 | Nc1nc(-c2ccnc(Cl)c2)nn1-c1nc2ccccc2s1 | 107% (inactive)
14 | O=C(Nc1cccc(C(F)(F)F)c1)Oc1ccc(Cl)c2cccnc12 | -27.2% (active)
15 | COc1cc2nccc(Oc3ccc(NC(=O)C4(C(=O)Nc5ccc(F)cc5)CC4)cc3)c2cc1OC | 33.6% (inactive)
16 | CC(CN(C)C)Oc1ccccc1NC1=C(Cl)C(=O)C(Nc2ccccc2OC(C)CN(C)C)=C(Cl)C1=O (stereo not given) | -64.2% (active)
17 | NC(N)=Nc1ccc(Oc2cccc(Nc3ccc(Cl)c(C(F)(F)F)c3)c2)cc1 | 4.84% (active)
18 | CC1(C)CCC(=NNC(N)=S)CC1 | 103% (inactive)
19 | CC[C@H]1[C@@H]2C=C[C@@H]3[C@H]4C/C=C\C(=O)NCCC[C@@H]5NC(=O)/C(=C(O)/C=C/[C@@H]4C[C@@H]3[C@H]2C[C@H]1C)C5=O | 76.8% (inactive)
20 | O=C1c2ccccc2OC=C(c2ccccc2)N1CCCCN1CCCCC1 | -6.27% (active)

Row | Compound | growth
21 | CC(C)OC(C(=O)O)c1ccccc1 (stereo not given) | 113% (inactive)
22 | C#Cc1nc(C2=C(C)C(OC(C)=O)/C(=N/OC(C)=O)C2)cs1 (stereo not given) | -60.7% (active)
23 | CCOC(=O)c1sc(NC(=O)c2cc(OC)c(OC)c(OC)c2)nc1C | 92.2% (inactive)
24 | O=C(Nc1cccc(-n2ccc3c(NC(=O)c4ccccc4)nccc32)c1)c1ccc(Cl)c(C(F)(F)F)c1 | -86.9% (active) and 85.1% (inactive)
25 | N#C/C(=C\c1ccc(Cl)cc1Cl)C(N)=O | 96.3% (inactive)
26 | COc1cc(NC(=O)NCc2ccco2)ccc1-c1ccc(NC(=O)NCc2ccco2)cc1OC | 16.8% (inactive)
27 | O=C(CSc1nc2sc3c(c2c(=O)n1Cc1ccccc1)CCCC3)N1CCN(c2ccccc2)CC1 | 106% (inactive)
28 | Cc1ccc(S(=O)(=O)n2cc(C(=O)C(=O)N3CCCCC3)c3ccccc32)cc1 | 40.2% (inactive)
29 | O=S(=O)(Nc1ccc(F)cc1F)c1ccc(-c2cnc(C3CC3)o2)cc1 | 2.58% (active)
30 | COc1ccc(C(=O)/C=C/c2cc(C(=O)c3cc(OC)c(OC)c(OC)c3)ccc2OC)cc1 | 47.2% (inactive)
31 | CC(C)c1ccc(/C=N/Nc2nc3ccccc3s2)cc1 | 110% (inactive)
32 | O=S(=O)(O)c1ccc(O)c(C2CCCCC2)c1 | 103% (inactive)
33 | C=C(CNCCc1ccc(O)cc1)[C@@H]1CC[C@]2(COC3CCCCO3)CC[C@]3(C)[C@H](CC[C@@H]4[C@@]5(C)CCC(NCCO)C(C)(C)[C@@H]5CC[C@]43C)[C@@H]12 (stereo not given in full) | -80.1% (active)
34 | COc1ccc(/C=C(\C#N)n2nnc3ccccc32)cc1 | 4.67% (active)
35 | NC(=O)c1ccc(N=C(N)N=C(N)N)cc1 | 84.5% (inactive)
36 | Cn1cc(C(=O)c2nc(-c3c[nH]c4ccc(Br)cc34)no2)c2cc(F)ccc21 | 108% (inactive)
37 | N#C/C(=C\c1ccc(-c2ccc(F)cc2)o1)C(=O)Nc1ncc(Cc2ccc(Cl)cc2Cl)s1 | -54.9% (active)
38 | c1ccc2cc3c(Nc4ccc(N5CCOCC5)cc4)ccnc3cc2c1 | 87.9% (inactive)
39 | Cc1nc2ccccc2n1CC1C(=O)NC(=O)NC1=O | 107% (inactive)
40 | C[C@@H]1NC(=O)[C@H](Cc2ccccc2)N(Cc2cccnc2)C1=O | 108% (inactive)
